Gal4-VP16 FLuc = Gal4-VP16 reporter inhibition counter-screen. 310,000 tested, 3.5% active. Drosophila S2 Gal4-VP16 UAS-luciferase, luminescence, 20 h. Potency, µM (series often up to 53.6 µM), without a hit: top-dose activity, negative = inhibition, hits mostly inhibitors;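 also: Gal4-VP16 expression switched on by copper sulfate through the metallothionein promoter; nearly all actives have a fitted effect of over 50% in size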
RORg inh = blocks mouse ROR gamma transcriptional activity | Drosophila S2 Gal4-RORgamma UAS-luciferase reporter, 20 h | P51450 | Potency, µM (series often up to 53.6 µM), without a hit: at the highest dose activity change, negative = inhibition, most hits filed as inhibitors | AID 2551 | 310,000 tested, 5.4% active; also: nearly all actives have a fitted effect of over 60% in size
Target sequence (P51450 whole entry, looked up, the tested form may be a part): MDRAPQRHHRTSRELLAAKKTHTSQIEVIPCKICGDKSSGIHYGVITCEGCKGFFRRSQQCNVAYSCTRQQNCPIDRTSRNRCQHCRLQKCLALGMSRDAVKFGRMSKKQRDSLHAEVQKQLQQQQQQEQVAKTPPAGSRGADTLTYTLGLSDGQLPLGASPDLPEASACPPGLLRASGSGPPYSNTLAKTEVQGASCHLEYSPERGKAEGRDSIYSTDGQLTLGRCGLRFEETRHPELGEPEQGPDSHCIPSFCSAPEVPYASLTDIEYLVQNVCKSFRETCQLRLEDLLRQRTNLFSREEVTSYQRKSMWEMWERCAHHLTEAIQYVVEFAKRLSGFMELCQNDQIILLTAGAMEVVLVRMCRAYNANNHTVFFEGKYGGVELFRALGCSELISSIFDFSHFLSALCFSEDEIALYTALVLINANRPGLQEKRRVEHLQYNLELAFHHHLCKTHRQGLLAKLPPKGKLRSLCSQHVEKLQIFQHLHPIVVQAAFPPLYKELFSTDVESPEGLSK
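ROR gamma transcriptional activity was tracked as Gal4-UAS luciferase output in stably transfected Drosophila Schneider cells, with compound added 1 hr before 700 uM copper sulfate induction and a 20 hr ambient-temperature incubation.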
12-LOX inh = ALOX12 (human) lipoxygenase inhibition; AID 1671190; purified 12hLO, xylenol orange hydroperoxide absorbance; 580,000 tested, 1.1% active; Potency, µM (doses to about 108 µM), without a hit: at the highest dose activity change, negative = inhibition, hits mostly inhibitors
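Purified human 12hLO (150 nM final) in 25 mM Hepes, 0.01% Triton X-100, pH 7.0 was preincubated 15 min at room temperature with compound. Then 40 uM arachidonic acid was added, 30 min. Hydroperoxide was read by Fe-XO absorbance ratio 573/405 nm.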
ELG1 repair inh = inhibitors of ELG1-dependent DNA repair in HEK293T cells; HEK293T ELG1-luciferase reporter, luminescence, 16 h; DNA damage induced by 5-fluorouridine; Potency, µM (doses to about 46.1 µM), without a hit: at the top dose activity change, negative = inhibition, usual class: inhibitors; 330,000 tested, 2.3% active; also: nearly all actives have a fitted effect of over 55% in size
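5-Fluorouridine DNA damage + compound/DMSO, 2,000 cells/well, 16 h, 37 °C/5% CO2. ONE-Glo, 30 min RT, luminescence. Readout = decrease in reporter signal.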
TDP1 cell CPT = DT40-hTDP1 cell growth loss with CPT | chicken DT40 Tdp1-/-;hTDP1 cells + 20 nM CPT, ATP luminescence, 48 h | Potency, µM (highest dose often 46.2 µM), for the others: top-dose activity change, negative = growth inhibition, hits mostly inhibitors | 420,000 tested, 12% active | AID 686979; also: nearly all actives have a fitted effect of over 55% in size
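Chicken DT40 Tdp1-/- cells stably complemented with human TDP1 were seeded at 400 cells/well in medium containing 20 nM camptothecin, exposed to pin-transferred compounds, and grown at 37 °C for at least 48 hr. Viability was read as ATP luminescence.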
TDP1 cell noCPT = qHTS for Inhibitors of human tyrosyl-DNA phosphodiesterase 1 (TDP1): qHTS in cells in absence of CPT | DT40 Tdp1-/- hTDP1 cells, no CPT, ATP luminescence, 48 h | Potency, µM (titrated, usually from 46.2 µM), for inactives: top-dose activity change, negative = growth inhibition, usual class: inhibitors | 420,000 tested, 15% active | AID 686978, 2013; also: nearly all actives have a fitted effect of over 55% in size
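Stably hTDP1-transfected Tdp1-null chicken DT40 cells were treated with library compounds minus camptothecin and grown for at least 48 hr at 37 °C, after which cellular ATP was quantified by luminescence.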
* hit, by the source's call; i = inactive; ? = inconclusive; . = no result shown; [ ] = remark or other dose. Rows were chosen to be rich in hits. Some 15% of all compounds tested hit in one or more screens of this group. Calls follow the shape of the dose curve; as a rule, active = well fitted curve in the direction sought with a large enough effect; inconclusive = small, poorly fitted or top-dose-only effect, or another doubt; inactive = no such curve, though single readings can be large; an effect the other way counts as inactive or inconclusive. % is scaled to controls: 0 for no effect and ±100 for the full control effect; potency is read from the fitted curve at half-maximal effect.

SMILES | Gal4-VP16 FLuc | RORg inh | 12-LOX inh | ELG1 repair inh | TDP1 cell CPT | TDP1 cell noCPT
C/C(=N\Nc1ccc(Cl)c(C(=O)O)c1)c1ccccn1 | 22% | ? | -27% | ? | 2% | 22%
COCCn1c2c(c(=O)[nH]c1=O)C(c1ccccc1C)C1=C(N2)c2ccccc2C1=O (stereo not drawn) | . | . | 103% | . | . | .
CC(C)COc1cccc(-c2cc(C(=O)Nc3ccon3)c3ccccc3n2)c1 | 28µM* | ? | -11% | ? | 16µM* | 10µM*
CCc1nc(-c2c3n(c(=O)n(Cc4cccc(Br)c4)c2=O)CCCC3)no1 | . | . | 33% | . | . | .
Cc1cc(NC(=O)CSc2nc3cc(C)c(C)cc3cc2C)no1 | -3% | -12% | -9% | 3% | -9% | -29%
Cc1cc(=O)oc2c3c(cc(OCC(=O)NCc4ccncc4)c12)OC(C)(C)CC3 | -10% | 19% | 33% | -1% | ? | 23µM*
O=C1c2ccccc2-c2onc3ccc(Oc4ccccc4)c1c23 | ? | ? | -3% | ? | 3.3µM* | 2.6µM*
COc1ccccc1CNS(=O)(=O)c1ccc(N2CCCC2)cc1Br | . | . | -11% | ? | 16µM* | ?
N=C1C(c2nc3ccccc3c(=O)[nH]2)=C(O)CN1CCc1ccccc1 | -11% | -17% | . | -5% | 2.6µM* | 6.5µM*
CNc1ccc(OC)cc1-n1cnc(-c2ccc([N+](=O)[O-])cc2)c1 | -3% | -24% | ? | ? | -19% | -14%
COc1cc(/C=N/NC(=O)c2ccc(-c3ccccc3)cc2)cc(OC)c1OC | -7% | -36% | -7% | 16µM* | 21µM* | ?
N#CC1(NC(=O)Cc2ccc(C(F)(F)F)cc2)CCC1 | . | . | -50% | . | . | .
O=C(c1ccc(CS(=O)Cc2ccc(Cl)cc2)o1)N1CCN(c2ccc(F)cc2)CC1 (stereo not drawn) | 12% | 31% | -30% | 23µM* | ? | -3%
CCOCC1(C)COc2ccc(C(=O)Nc3cccc(OC)c3)cc2N1 (stereo not drawn) | . | . | 3%[176 µM] | . | . | .
COc1ccc2cc3cc(C(=O)N4CCN(c5ccccn5)CC4)oc3nc2c1 | 5% | -8% | 17% | -4% | ? | 18µM*
O=C(CCNC(=O)c1ccccc1Cl)Nc1ccc(Cl)c(C(F)(F)F)c1 | -20% | -7% | -9% | 27% | ? | 23µM*
COC(=O)[C@H](C)N(Cc1ccc(Cl)c(Cl)c1)S(=O)(=O)CCN1CCN(c2ccccc2)CC1 | . | . | -2% | ? | ? | 18µM*
Cn1c(=O)c2c(ncn2CC(=O)OCc2ccc(C(C)(C)C)cc2)n(C)c1=O | . | . | 46% | . | . | .
CN(Cc1nccn1C)Cc1c(C(=O)N2CCCCC2)nc2sccn12 | . | . | 93% | . | . | .
CCOc1ccc(N(CC(=O)NC(C)(C)C)S(=O)(=O)c2c(C)noc2C)cc1 | -10% | -38% | -13% | 2% | 3% | -15%
COC(=O)c1ccccc1NC(=S)NC(=O)c1cccc2ccccc12 | 18µM* | 4.5µM* | 32µM* | 17% | 16µM* | ?
CSc1ncccc1C(=O)N[C@@H]1CCOC[C@H]1Oc1ccc(C#N)cc1 | . | . | 24% | . | . | .
CC(C)N(Cc1nc(-c2ccc(Cl)cc2)no1)C(=O)CCCN1C(=O)c2ccccc2C1=O | -10% | -1% | -23% | 23µM* | ? | -26%
CCc1ccc(-c2nn(C)c(=O)c3c2CCCC3)cc1S(=O)(=O)Nc1ccccc1 | . | . | 0% | . | . | .
O=C(/C=C/c1cccc([N+](=O)[O-])c1)c1ccc([N+](=O)[O-])o1 | . | . | -5% | . | 0.16µM* | 0.16µM*
SMILES | Gal4-VP16 FLuc | RORg inh | 12-LOX inh | ELG1 repair inh | TDP1 cell CPT | TDP1 cell noCPT
CCN1CCC2(CCC1=O)CN(Cc1cccc(Cl)c1F)CCN2C (stereo not drawn) | . | . | 7% | . | . | .
CSc1ccc(CCNC(=O)C(C)n2c(C)c3cnn(-c4ccccc4)c(=O)c3c2C)cc1 (stereo not drawn) | . | . | ? | . | 26µM* | ?
CCOC(=O)N1CCc2[nH]c3ccc(C)cc3c2C1 | 0% | -2% | 59% | ? | 15µM* | 23µM*
O=C(CCCn1ccnc1)N1CCC2(CCC(=O)N(Cc3ccncc3)C2)CC1 | . | . | 5% | . | . | .
Cc1ccc2cc3c(N)nn(C(=O)c4cccc(F)c4)c3nc2c1 | . | . | -8% | . | ? | 7.3µM*
Cc1nc(N2CCN(c3ccccn3)CC2)c2c(C)c(C(=O)N3CCN(c4ccc(F)cc4)CC3)sc2n1 | -20% | 3% | -20% | 23µM* | ? | ?
COc1ccccc1OCC(=O)OCC(=O)c1cc(Cl)ccc1Cl | . | . | 0% | . | . | .
COc1ccc(C2c3[nH]c4ccc(OC)cc4c3CCN2C(=O)Nc2ccccc2)cc1 (stereo not drawn) | . | . | -13% | . | 23µM* | ?
CC1CC(C)CN(C(=O)c2nn(C)c3c2CSc2ccccc2-3)C1 (stereo not drawn) | 4% | -17% | 37% | ? | ? | 23µM*
C[C@H](CO)N1C[C@H](C)[C@@H](CN(C)Cc2ccc(-c3ccccc3)cc2)Oc2c(NC(=O)Nc3ccc(C(F)(F)F)cc3)cccc2C1=O | . | . | -7% | -13% | 8.2µM* | ?
CC(=O)CS(=O)(=O)c1ccc(Oc2ccc(S(=O)(=O)CC(C)=O)cc2)cc1 | -6% | 22% | 0% | -5% | ? | ?
Cc1nnc(N/N=C\c2ccc(-c3ccccc3[N+](=O)[O-])o2)n1N | ? | ? | 0% | ? | ? | ?
CCCCNc1cc(C)nc(NCc2ccccc2)n1 | 7.1µM* | ? | . | 15µM* | 9.2µM* | 5.8µM*
O=C(NCCN1CCC(n2c(=O)[nH]c3ccccc32)CC1)c1cccnc1Cl | . | . | -2% | . | ? | -28%
COc1ccc(C2c3[nH]c4ccccc4c3CCN2C(=O)CCC2CCCC2)cc1 (stereo not drawn) | . | . | -26% | . | 21µM* | ?
COc1ccc(Cl)cc1NC(=O)CN(C)CC(=O)Nc1cc(OC)c(OC)c(OC)c1 | -2% | 19% | 27% | 18µM* | 5.8µM* | 4.1µM*
Cc1cc(C(=O)CSc2nnc(-c3ccncc3)n2-c2ccc(F)cc2)c(C)n1C1CC1 | . | . | -20% | . | . | .
O=C(Nc1cccc(Cl)c1)N1CCOC(CN(CC2CC2)C(=O)c2cccc(F)c2)C1 (stereo not drawn) | . | . | 2% | . | . | .
